An excerpt weighted towards active compounds, which were near 14% of everything screened.
HCMV antiviral: blocks human cytomegalovirus replication. activity change, negative = inhibition, % at 57.5 µM. HFF cells, HCMV-luciferase reporter, 72 h; hits give low values. 4.5% of 410,000 active; in the data active = activity change below about -60%; inconclusive = no clear call, values can overlap the other calls; inactive = above about -39%
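Screen run at 2 compound doses on HFFs infected with reporter HCMV, MOI 1 PFU/cell. Luciferase activity from cell lysates at 72 h post infection gave inhibition relative to buffer-only and Salinomycin wells.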
Lassa entry inh: inhibitors of Lassa virus binding or cell entry; Lassa virus pseudotype entry inhibition, cell reporter; Potency, µM (highest dose often 37.9 µM), without a hit: at the top dose activity change, negative = inhibition, most hits filed as inhibitors; AID 540256; 1.2% of 300,000 active; calls by dose curve; tested in HEK293 cells; also: potency is read from the fitted curve at half-maximal effect; nearly all actives have a fitted effect of over 50% in size
MARV entry inh: blocks Marburg virus binding to or entry into cells. Marburg virus pseudotyped entry inhibition, cell reporter. AID 540276. 1.8% of 300,000 active. Potency, µM (titrated, usually from 37.8 µM), inactives show top-dose activity change, negative = inhibition, most hits filed as inhibitors; calls by dose curve; tested in HEK293 cells; also: potency is read from the fitted curve at half-maximal effect
Pf growth 48h: inhibits P. falciparum growth in the first generation, 48 h | P. falciparum luciferase growth in erythrocytes, 48 h | Potency, µM (titrated, usually from 28.7 µM), inactives show at the top dose activity change, negative = inhibition, actives largely listed as inhibitors | 5.9% of 310,000 active; also: potency is read from the fitted curve at half-maximal effect
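Erythrocytes infected with P. falciparum carrying an integrated firefly luciferase reporter (2% hematocrit, 0.1% parasitemia final) were exposed to compounds in RPMI 1640 with 0.5% Albumax at 37 C, 5% CO2. Growth inhibition was scored as reduced luminescence.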
Pf growth 96h: P. falciparum growth inhibition at 96 hours; 6.9% of 320,000 active; AID 504834; Potency, µM (doses to about 28.7 µM), for inactives: at the top dose activity change, negative = inhibition, usual class: inhibitors; P. falciparum luciferase reporter growth, 96 h; also: potency is read from the fitted curve at half-maximal effect
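Infected RBCs, 2% Hct / 0.05% parasitemia final; luciferase-reporter P. falciparum; cpd 96 h, 37 C, 5% CO2; luciferase detection reagent; luminescence.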
HCV inh: HCV inhibition. Huh7.5.1 HCVcc-Cre infection, luciferase reporter, 44 h. Potency, µM (highest dose often 41.8 µM), inactives show top-dose activity change, negative = inhibition, actives largely listed as inhibitors. 3.4% of 340,000 active. AID 651820; also: potency is read from the fitted curve at half-maximal effect
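Seed cells (1,000/well) for 4 h; treat with compound and infect with HCVcc-Cre, moi about 0.5. Incubate 44 h, then detect luciferase activity.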
Active calls of the source: *; ? = inconclusive; . = no result shown; [ ] = dose if it differs, or a comment. Unless noted, calls follow the shape of the dose curve; as a rule, active = well fitted inhibition curve with a large enough effect; inconclusive = small, poorly fitted or top-dose-only effect, or another doubt; inactive = no such curve, though single readings can be large or run the other way. % is scaled to controls: 0 for no effect and ±100 for the full control effect.

SMILES	HCMV antiviral	Lassa entry inh	MARV entry inh	Pf growth 48h	Pf growth 96h	HCV inh
N#CC(C(=O)C1=C(Cl)CCCC1)=C1SCCCS1	.	.	3%	.	.	.
CCOC(=O)CC1CCCCN1C(=O)c1ccc2oc(CCc3ccccc3)nc2c1 (stereo not drawn)	-35	.	.	-18%	?	10µM*
Cc1cc(-n2c(C)cc(C(=O)CSc3nnnn3-c3ccc(Cl)cc3)c2C)no1	?	?	?	12µM*	12µM*	?
Cc1cccn2c(=O)c3cc(C(=O)NCc4ccc(F)cc4)c(=N)n(CC4CCCO4)c3nc12 (stereo not drawn)	?	.	.	4.1µM*	2.9µM*	-1%
Cc1ccc(NC(=O)CSc2c3c(nc4ccccc24)CCCC3)cc1F	-18	-11%[46.1 µM]	-2%[46.1 µM]	.	.	.
CCCOc1ccccc1Nc1nnc(C)c(=O)[nH]1	14	-10%	3%	15%	13µM*	13%
CCc1ccc(NS(=O)(=O)c2c(-c3ccccc3)csc2C(=O)OC)cc1	-14	?	.	.	.	.
CCCOc1ccc(NC(=O)CC2C(=O)N(CC)C(=S)N2CCCN2CCN(Cc3ccccc3)CC2)cc1 (stereo not drawn)	-84*	?	?	?	4.1µM*	?
CCC1(c2ccc(F)cc2)NC(=O)N(CC(=O)N2CC(=O)Nc3ccccc32)C1=O (stereo not drawn)	?	3%	?	?	-4%	-3%
CC1CN(C(=O)Nc2ccc(C(=O)NCc3cccc(F)c3)cc2)c2ccccc2S1 (stereo not drawn)	6	-27%[46.1 µM]	-12%[46.1 µM]	.	.	.
COc1ccc(CNc2nc(SCC(=O)NCc3ccco3)nc3ccccc23)cc1	-11	-19%[14.3 µM]	?	9.3µM*	-17%	?
CCOC(=O)c1ccc(N2C(=O)c3n[nH]c(-c4ccco4)c3C2c2ccc(C)cc2)cc1 (stereo not drawn)	-103*	?	?	.	.	.
Cc1ccc(C(C)C)cc1S(=O)(=O)NC1CC(C)(C)NC(C)(C)C1	-14	?	13µM*	-12%	94%	-18%
Cc1cc[n+](CC(=O)c2cccs2)cc1	7	2%	10%	5%	.	8%
CCc1ccc(OC(=O)CSc2nnc(-c3ccc(OC)c(OC)c3)o2)cc1	10	6%[46.1 µM]	-3%[46.1 µM]	.	.	.
COc1ccc(Cn2c(-c3ccc(C)cc3)nc3c(c(=O)c4ccccc4n3C)c2=O)cc1	55	?	?	13µM*	?	?
Cc1nc2ccccc2c2c1CC(C(C)(Cl)Br)O2 (stereo not drawn)	-92*	.	.	?	-5%	3.2µM*
CCN(CC)C(=O)Cn1cc(C(=O)C(=O)Nc2ccc3c(c2)OCO3)c2ccccc21	11	.	.	.	.	.
CC(C)(C)C(=O)/C(=C/c1cccc([N+](=O)[O-])c1)n1cncn1	-101*	7.3µM*	4µM*	?	7.4µM*	3.2µM*
CCOCCCNCc1cccc(OC)c1	57	29%	3%	11%	53%	17%
O=C(NCc1ccccn1)c1ccc(OC2CCN(Cc3ccccc3O)CC2)cc1	-29	-3%	-16%	?	?	.
N#C/C(=C\c1cccs1)c1nc2ccccc2[nH]1	90	21%	-4%	?	-8%	-1%
Cc1cc(Nc2cc(F)c(F)c(F)c2)cc(=O)n1-c1cc(F)c(F)c(F)c1	-39	.	.	.	.	.
COc1nc(Nc2ccc(C(C)=O)cc2)nc(OC)n1	64	2%	8%	15µM*	-8%	-25%
Cc1csc(NC(=O)c2ccc(N3CCCC3=O)cc2)n1	-40	?	1.6µM*	104%	241%	-19%
SMILES	HCMV antiviral	Lassa entry inh	MARV entry inh	Pf growth 48h	Pf growth 96h	HCV inh
O=C(O)Cc1sc(N/N=C\c2ccccc2)nc1-c1ccccc1	-18	-24%	-1%[46.1 µM]	-15%	?	-28%
CCCOc1ccc(C(C)=O)cc1CSc1nc(O)cc(=O)[nH]1	-18	-4%	-4%	.	0.93µM*	0%
NC(CCC(=O)NC(CS)C(=O)NCC(=O)O)C(=O)O (stereo not drawn)	57	.	.	.	.	25%
Cc1ccc(OCc2nnc(-c3ccccc3)o2)cc1	58	30%[46.1 µM]	?	.	.	.
C=C(Cl)COc1ccc2c(CCC)cc(=O)oc2c1	-30	3%	12%[46.1 µM]	.	?	10µM*
CC(C)(C)c1ccc(-n2ncc3c2CCCC3NC(=O)CCCn2cncn2)cc1 (stereo not drawn)	?	?	-9%[46.1 µM]	6%	-3%	?
COc1ccccc1CNC(=O)CN1C(=O)CCn2nc(-c3ccccc3)cc21	8	17%[46.1 µM]	.	.	.	.
Cc1cc(C(=O)N/N=C/c2ccc(-c3ccc([N+](=O)[O-])cc3C)o2)n[nH]1	-15	-25%[46.1 µM]	0%[46.1 µM]	-12%	?	?
Cc1noc2ncnc(Sc3ccc(Cl)cc3)c12	-79*	-20%	?	-7%	-16%	?
COc1ccc(C(=O)Nn2c(SCC(=O)N3CCC(C)CC3)nc3ccccc3c2=O)cc1	-62*	8.2µM*	1.6µM*	58%	2%	-5%
CC(=O)Nc1ccc(S(=O)(=O)NC(C)C(=O)NCC(c2ccco2)N(C)C)cc1 (stereo not drawn)	4	15%	22%	-28%	16%	23%
CCOC(=O)c1c(CSC(=N)N)n(-c2ccccc2)c2cc(Br)c(OC(C)=O)cc12	?	-16%	?	2.9µM*	2.1µM*	-61%
Cc1ccccc1NC(=S)N1CCN(Cc2ccccc2)CC1	?	-9%	?	5%	1.2µM*	-3%
CCOc1ccc(NC(=O)CN2C(=O)C(C)SC(C)C2=O)cc1 (stereo not drawn)	-65*	8%	1%[46.1 µM]	-14%	60%	6%
C[C@H]1[C@@H](NS(=O)(=O)c2ccc(F)cc2)CC[C@@]23CCCN2C(=O)CCC[C@@H]13	16	.	.	.	.	.
Cc1nnc(SCc2ccccc2Cl)c2cc3occc3n12	27	16%[46.1 µM]	.	.	.	.
Cc1ccc(Cc2c(C3CCCCC3)nc3c4ccccc4ccn23)cc1	-30	.	.	.	.	.
CCOC(=O)c1cc(C)n(CC2CCC(C(=O)Nc3ccccc3OC)CC2)c1C (stereo not drawn)	-30	-1%[46.1 µM]	.	.	.	.
CN(C)CCCn1c(-c2nonc2N)nc2cnccc21	.	4%	.	.	.	.
Cc1cccc(C(C)C)c1NC(=O)C(C)OC(=O)Cn1cnc2c1c(=O)n(C)c(=O)n2C (stereo not drawn)	-7	10%[46.1 µM]	19%	47%	23%	4%
COC(=O)c1cn(CC(=O)N2CCCCC2C)c2ccccc12 (stereo not drawn)	-19	-2%	5%	6%	?	-1%
